This passage reports inhibition results from ChEMBL document CHEMBL1961873, “Compounds: GSK PKIS; Assays: Nanosyn kinase panel” (2012).

Assay [1] deals with Serine/threonine-protein kinase pim-2 (Homo sapiens) (UniProt Q9P1W9). As to conditions: at 1 µM.
Assay [2] deals with Serine/threonine-protein kinase pim-3 (Homo sapiens) (UniProt Q86V86). As to conditions: at 0.1 µM.
The target is the same in assay [3]. As to conditions: at 1 µM.
Assay [4] addresses T1, MAP kinase-activated protein kinase 5 (Homo sapiens) (UniProt Q8IW41).
T1 sequence (whole entry): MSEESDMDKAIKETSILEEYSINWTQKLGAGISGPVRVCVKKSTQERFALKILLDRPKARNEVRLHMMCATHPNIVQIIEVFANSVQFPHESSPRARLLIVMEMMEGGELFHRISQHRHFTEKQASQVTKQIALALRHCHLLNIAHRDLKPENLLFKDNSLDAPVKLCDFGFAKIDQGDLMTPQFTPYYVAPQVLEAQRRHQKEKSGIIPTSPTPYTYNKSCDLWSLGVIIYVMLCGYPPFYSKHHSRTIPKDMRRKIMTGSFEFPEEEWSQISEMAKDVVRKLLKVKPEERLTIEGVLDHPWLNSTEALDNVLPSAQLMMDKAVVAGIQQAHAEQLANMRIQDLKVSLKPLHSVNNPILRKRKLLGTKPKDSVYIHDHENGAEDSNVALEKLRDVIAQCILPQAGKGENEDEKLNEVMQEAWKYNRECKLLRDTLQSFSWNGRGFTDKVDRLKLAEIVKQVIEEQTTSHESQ
As to conditions: at 0.1 µM.

The target of assay [5] is T1, MAP kinase-activated protein kinase 5 (Homo sapiens). The following applies: at 1 µM.
Assay [6] addresses Serine/threonine-protein kinase SIK1 (Homo sapiens) (UniProt P57059). As to conditions: at 0.1 µM.
The target is the same in assay [7]. The following applies: at 1 µM.
In assay [8] the target is Serine/threonine-protein kinase SIK2 (Homo sapiens) (UniProt Q9H0K1). The following applies: at 0.1 µM.
The target is the same in assay [9]. As to conditions: at 1 µM.
Assay [10] concerns the target T2, Serine/threonine-protein kinase TBK1 (Homo sapiens) (UniProt Q9UHD2).
T2 sequence (whole entry): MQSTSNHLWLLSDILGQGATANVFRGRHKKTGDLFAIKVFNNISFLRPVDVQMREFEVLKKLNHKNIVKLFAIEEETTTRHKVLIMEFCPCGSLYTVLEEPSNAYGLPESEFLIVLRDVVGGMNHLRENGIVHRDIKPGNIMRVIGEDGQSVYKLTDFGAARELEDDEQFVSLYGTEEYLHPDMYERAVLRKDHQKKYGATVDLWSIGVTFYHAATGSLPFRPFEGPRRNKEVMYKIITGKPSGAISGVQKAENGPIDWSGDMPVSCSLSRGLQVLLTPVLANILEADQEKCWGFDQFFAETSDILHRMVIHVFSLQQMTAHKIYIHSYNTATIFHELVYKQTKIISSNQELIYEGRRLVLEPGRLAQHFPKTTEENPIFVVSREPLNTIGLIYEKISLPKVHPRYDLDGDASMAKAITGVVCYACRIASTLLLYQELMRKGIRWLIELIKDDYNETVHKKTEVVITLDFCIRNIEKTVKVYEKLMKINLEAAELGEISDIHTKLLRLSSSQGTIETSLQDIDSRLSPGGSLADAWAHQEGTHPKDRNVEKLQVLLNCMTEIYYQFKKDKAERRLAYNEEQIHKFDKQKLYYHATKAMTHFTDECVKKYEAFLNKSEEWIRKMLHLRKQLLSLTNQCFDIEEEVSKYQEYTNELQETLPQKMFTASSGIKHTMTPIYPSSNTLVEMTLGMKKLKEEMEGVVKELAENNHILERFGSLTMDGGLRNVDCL
As to conditions: at 0.1 µM.

In assay [11] the target is T2, Serine/threonine-protein kinase TBK1 (Homo sapiens). As to conditions: at 1 µM.
For assay [12], the target named is T3, Testis-specific serine/threonine-protein kinase 1 (Homo sapiens) (UniProt Q9BXA7).
T3 sequence (whole entry): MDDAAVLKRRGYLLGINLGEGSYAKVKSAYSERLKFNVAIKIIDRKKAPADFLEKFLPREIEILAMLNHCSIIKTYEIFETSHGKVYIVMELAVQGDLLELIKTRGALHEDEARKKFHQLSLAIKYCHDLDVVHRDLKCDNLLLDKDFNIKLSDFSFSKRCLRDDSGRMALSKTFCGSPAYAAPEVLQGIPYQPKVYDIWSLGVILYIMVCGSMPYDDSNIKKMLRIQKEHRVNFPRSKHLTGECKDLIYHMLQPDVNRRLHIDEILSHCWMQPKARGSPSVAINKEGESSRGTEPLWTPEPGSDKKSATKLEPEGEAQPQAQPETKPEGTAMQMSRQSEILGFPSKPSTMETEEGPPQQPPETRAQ
As to conditions: at 0.1 µM.

In assay [13] the target is T3, Testis-specific serine/threonine-protein kinase 1 (Homo sapiens). As to conditions: at 1 µM.
For assay [14], the target named is T4, Testis-specific serine/threonine-protein kinase 2 (Homo sapiens) (UniProt Q96PF2).
T4 sequence (whole entry): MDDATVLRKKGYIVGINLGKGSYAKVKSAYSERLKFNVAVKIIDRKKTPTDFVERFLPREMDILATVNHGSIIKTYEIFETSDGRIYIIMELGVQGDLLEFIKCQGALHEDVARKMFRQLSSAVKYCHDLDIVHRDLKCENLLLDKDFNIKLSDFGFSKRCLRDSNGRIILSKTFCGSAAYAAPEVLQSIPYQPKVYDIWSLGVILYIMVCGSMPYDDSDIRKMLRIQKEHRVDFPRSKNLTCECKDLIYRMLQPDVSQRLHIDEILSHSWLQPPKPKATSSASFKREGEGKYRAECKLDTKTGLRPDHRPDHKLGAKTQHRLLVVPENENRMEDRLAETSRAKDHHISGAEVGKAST
As to conditions: at 0.1 µM.

The target in assay [15] is T4, Testis-specific serine/threonine-protein kinase 2 (Homo sapiens). As to conditions: at 1 µM.
Assay [16] has as its target Casein kinase I isoform alpha (Homo sapiens) (UniProt P48729). The following applies: at 0.1 µM.
The target is the same in assay [17]. As to conditions: at 1 µM.
Assay [18] concerns the target Casein kinase I isoform gamma-1 (Homo sapiens) (UniProt Q9HCP0). As to conditions: at 0.1 µM.
The target is the same in assay [19]. As to conditions: at 1 µM.
Assay [20] deals with Casein kinase I isoform gamma-2 (Homo sapiens) (UniProt P78368). As to conditions: at 0.1 µM.
Chain of Casein kinase I isoform gamma-2 (Homo sapiens) (P78368 whole entry, looked up, canonical isoform): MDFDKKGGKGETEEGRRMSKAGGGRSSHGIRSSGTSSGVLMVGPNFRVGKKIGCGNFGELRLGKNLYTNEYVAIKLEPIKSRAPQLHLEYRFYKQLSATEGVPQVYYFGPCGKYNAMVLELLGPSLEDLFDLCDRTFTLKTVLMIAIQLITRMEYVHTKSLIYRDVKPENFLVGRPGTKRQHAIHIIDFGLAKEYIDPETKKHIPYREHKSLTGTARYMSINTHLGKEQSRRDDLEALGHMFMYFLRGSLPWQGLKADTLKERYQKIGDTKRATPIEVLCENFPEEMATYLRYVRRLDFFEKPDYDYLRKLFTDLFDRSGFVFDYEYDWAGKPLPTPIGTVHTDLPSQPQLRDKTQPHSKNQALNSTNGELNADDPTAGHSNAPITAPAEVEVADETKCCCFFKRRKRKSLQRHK

Chain of Serine/threonine-protein kinase pim-2 (Homo sapiens) (Q9P1W9 whole entry, looked up): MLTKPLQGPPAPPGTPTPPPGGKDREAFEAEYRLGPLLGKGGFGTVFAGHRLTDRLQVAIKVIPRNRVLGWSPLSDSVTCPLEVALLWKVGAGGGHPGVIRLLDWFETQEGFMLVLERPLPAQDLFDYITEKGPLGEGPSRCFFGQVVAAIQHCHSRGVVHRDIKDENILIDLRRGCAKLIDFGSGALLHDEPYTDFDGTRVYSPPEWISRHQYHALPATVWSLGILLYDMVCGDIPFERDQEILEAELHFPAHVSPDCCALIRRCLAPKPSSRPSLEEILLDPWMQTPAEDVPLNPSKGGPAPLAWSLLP
Chain of Serine/threonine-protein kinase SIK2 (Homo sapiens) (Q9H0K1 whole entry, looked up): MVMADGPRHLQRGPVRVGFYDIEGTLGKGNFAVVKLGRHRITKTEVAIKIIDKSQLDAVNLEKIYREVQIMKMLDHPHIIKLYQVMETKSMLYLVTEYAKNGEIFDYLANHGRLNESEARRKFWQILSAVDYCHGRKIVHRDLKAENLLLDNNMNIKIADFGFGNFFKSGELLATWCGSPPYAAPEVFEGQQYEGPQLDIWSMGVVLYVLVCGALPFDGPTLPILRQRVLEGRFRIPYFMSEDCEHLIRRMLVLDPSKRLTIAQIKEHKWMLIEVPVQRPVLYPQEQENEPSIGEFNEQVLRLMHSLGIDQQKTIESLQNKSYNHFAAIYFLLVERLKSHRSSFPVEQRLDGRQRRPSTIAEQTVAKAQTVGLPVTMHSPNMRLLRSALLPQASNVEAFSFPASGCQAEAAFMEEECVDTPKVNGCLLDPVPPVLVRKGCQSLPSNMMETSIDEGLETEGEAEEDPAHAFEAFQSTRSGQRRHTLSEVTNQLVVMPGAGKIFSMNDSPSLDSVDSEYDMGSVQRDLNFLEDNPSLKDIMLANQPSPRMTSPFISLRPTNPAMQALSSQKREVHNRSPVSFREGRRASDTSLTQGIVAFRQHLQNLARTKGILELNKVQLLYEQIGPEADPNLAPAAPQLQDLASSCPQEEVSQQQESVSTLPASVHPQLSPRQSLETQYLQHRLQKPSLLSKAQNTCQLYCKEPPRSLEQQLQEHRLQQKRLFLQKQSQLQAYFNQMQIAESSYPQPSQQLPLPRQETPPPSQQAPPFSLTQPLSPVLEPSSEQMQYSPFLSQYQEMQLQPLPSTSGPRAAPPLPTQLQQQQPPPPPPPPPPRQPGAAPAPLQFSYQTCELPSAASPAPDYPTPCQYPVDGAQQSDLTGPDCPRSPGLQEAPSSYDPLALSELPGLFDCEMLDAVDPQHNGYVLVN
Chain of Casein kinase I isoform alpha (Homo sapiens) (P48729 2-337 limits assumed): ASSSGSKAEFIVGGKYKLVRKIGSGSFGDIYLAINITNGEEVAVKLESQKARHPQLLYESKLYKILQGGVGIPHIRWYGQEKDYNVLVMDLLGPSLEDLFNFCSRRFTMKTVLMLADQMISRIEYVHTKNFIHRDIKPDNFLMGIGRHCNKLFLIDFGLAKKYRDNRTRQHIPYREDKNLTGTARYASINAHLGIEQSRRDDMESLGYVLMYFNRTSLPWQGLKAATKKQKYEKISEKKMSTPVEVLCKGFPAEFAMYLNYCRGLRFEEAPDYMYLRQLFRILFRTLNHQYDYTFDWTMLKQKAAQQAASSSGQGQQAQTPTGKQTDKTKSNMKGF
Chain of Casein kinase I isoform gamma-1 (Homo sapiens) (Q9HCP0 whole entry, looked up, canonical isoform): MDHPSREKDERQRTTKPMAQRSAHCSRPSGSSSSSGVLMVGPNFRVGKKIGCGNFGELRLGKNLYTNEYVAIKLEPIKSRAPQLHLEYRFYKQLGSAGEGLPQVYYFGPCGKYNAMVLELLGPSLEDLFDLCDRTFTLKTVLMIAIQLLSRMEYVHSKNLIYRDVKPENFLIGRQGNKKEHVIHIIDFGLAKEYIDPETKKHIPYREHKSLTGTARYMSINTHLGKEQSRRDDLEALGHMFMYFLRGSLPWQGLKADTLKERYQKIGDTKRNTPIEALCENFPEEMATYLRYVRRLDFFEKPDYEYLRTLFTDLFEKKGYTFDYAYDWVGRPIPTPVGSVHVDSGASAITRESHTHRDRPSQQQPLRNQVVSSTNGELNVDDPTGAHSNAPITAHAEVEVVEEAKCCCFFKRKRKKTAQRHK
Chain of Serine/threonine-protein kinase SIK1 (Homo sapiens) (P57059 whole entry): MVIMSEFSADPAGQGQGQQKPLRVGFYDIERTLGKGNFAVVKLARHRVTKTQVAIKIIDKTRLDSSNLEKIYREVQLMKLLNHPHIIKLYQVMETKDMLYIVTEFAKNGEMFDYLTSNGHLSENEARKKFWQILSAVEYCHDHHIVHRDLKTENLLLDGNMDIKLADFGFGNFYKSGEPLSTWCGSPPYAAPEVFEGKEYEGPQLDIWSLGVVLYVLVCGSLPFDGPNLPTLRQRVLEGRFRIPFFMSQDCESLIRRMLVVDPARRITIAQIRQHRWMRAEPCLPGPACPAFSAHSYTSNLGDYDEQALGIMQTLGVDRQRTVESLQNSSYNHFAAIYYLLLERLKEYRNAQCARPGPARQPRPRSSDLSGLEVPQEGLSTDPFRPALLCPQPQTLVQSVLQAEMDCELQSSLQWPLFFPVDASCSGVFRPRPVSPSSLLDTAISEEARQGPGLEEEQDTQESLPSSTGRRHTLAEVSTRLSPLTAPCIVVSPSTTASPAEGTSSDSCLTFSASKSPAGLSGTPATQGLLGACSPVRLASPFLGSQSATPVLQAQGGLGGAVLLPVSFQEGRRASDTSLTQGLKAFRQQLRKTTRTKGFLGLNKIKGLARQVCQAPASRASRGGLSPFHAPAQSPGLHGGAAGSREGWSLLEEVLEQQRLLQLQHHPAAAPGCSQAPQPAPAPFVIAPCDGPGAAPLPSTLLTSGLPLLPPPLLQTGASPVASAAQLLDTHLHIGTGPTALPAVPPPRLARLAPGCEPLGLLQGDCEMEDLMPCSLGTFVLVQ

`O=C1NC(=O)C(c2cccc(Cl)c2)=C1Nc1ccc(Cl)c(C(=O)O)c1`: the inhibition – broadly, the drop in the measured response relative to a control, in per cent – was -0.53% in assay [1]; 0.54% in [2]; 0.43% in assay [3]; 1.73% in assay [4]; 2.67% in assay [5]; 4.05% in [6]. Moreover, the inhibition in assay [7] stood at 5.1%; in assay [8], 10.7%; in assay [9], 4.62%; in assay [10], 2.24%; in [11] it was 5.8%; in [12] it was 4.88%. The inhibition in [13] turned out to be 4.16%; in assay [14], 3.03%; in [15], 4.21%; in assay [16] it was 1.07%; in [17], 2.57%; in assay [18], 2.32%. Also, the inhibition in assay [19] is 1.79%; in assay [20], 2.25%.

Take `Cc1nnc(-c2ccc(C)c(-c3ccc(C(=O)NCc4ccc(Cl)cc4)cc3)c2)o1`: the inhibition was -2.67% in [1]; 0.64% in assay [2]; 0.96% in [3]; 1.56% in assay [4]; 2.59% in assay [5]; 1.09% in assay [6]. The inhibition was 7.21% in assay [7]; 5.11% in [8]; 11.4% in assay [9]; 1.16% in assay [10]; 3.88% in [11]; 4.06% in assay [12]. The inhibition amounted to 4.33% in assay [13]; 1.65% in assay [14]; 3.27% in assay [15]; 2.79% in assay [16]; 4.63% in assay [17]; 0.71% in assay [18]. The inhibition in assay [19] was 2.06%; in [20], -1.05%.

With `CN(c1ccc(NC(=O)Nc2c(Cl)cccc2Cl)cc1)c1ccnc(Nc2cccc(CS(C)(=O)=O)c2)n1`, the inhibition was found to be 0.1% in assay [1]; 1.1% in [2]; 3.85% in [3]; 1.58% in [4]; 1.46% in assay [5]; 5.71% in [6]. Moreover, the inhibition came to 13.3% in [7]; 9.6% in assay [8]; 10.2% in assay [9]; 3.74% in [10]; 8.89% in assay [11]; 1.9% in assay [12]. In addition, the inhibition in [13] was found to be 3.33%; in assay [14], 0.55%; in assay [15], 1.93%; in assay [16], 1.15%; in assay [17], 1.15%; in assay [18], 0.39%. Besides, the inhibition in [19] amounted to 1.32%; in assay [20] it was 1.06%.

Consider `CNC(=O)c1cncc(/C=C/c2c(C)cccc2C)c1`, for which the inhibition is -3.47% in assay [1]; 1.2% in assay [2]; 2.65% in assay [3]; -0.02% in assay [4]; -0.41% in assay [5]; 26.2% in [6]. Also, the inhibition in assay [7] came out at 76%; in assay [8] it was 7.18%; in [9], 27.6%; in assay [10] it was 0.21%; in assay [11], 0.94%; in assay [12], 0.04%. Moreover, the inhibition in assay [13] is -1.47%; in [14], -0.04%; in [15], -1.42%; in assay [16] it was 4.35%; in assay [17] it was 2.33%; in assay [18], -2.91%. For the same molecule, the inhibition was -2.08% in assay [19] and -2.38% in [20].

As to `CCN(CC)Cc1ccc(Nc2nccc(-c3cnn4ncccc34)n2)cc1`, the inhibition in assay [1] was -0.59%; in [2] it was 6.38%; in assay [3] it was 37.2%; in assay [4], 1.44%; in assay [5], 2.13%; in assay [6], 2.61%. Moreover, the inhibition in assay [7] was determined as 24.1%; in assay [8] it was 10.8%; in assay [9], 47.2%; in [10] it was 5.04%; in [11] it was 12.3%; in assay [12], 5.5%. In addition, the inhibition in [13] worked out at 26.5%; in [14], 0.81%; in assay [15], 2.16%; in [16], 15.2%; in assay [17] it was 54.3%; in assay [18] it was 2.36%. Besides, the values for the inhibition in assay [19] and in assay [20] were 6.01% and 1.79%, respectively.

In the case of `COc1cc(Nc2ncc(-c3ccccc3)o2)cc(OC)c1OC`, the inhibition in assay [1] was 1.06%; in [2], 0.31%; in [3], 1.87%; in assay [4], -0.54%; in assay [5] it was 0.01%; in [6], 0.98%. Moreover, the inhibition in assay [7] came to 27.4%; in assay [8] it was 3.12%; in assay [9] it was 30.6%; in assay [10] it was 2.26%; in assay [11], 13.7%; in assay [12], 0.03%. The inhibition is -0.04% in assay [13]; -1.14% in [14]; -1.3% in assay [15]; -0.72% in assay [16]; 1.29% in [17]; -1.4% in assay [18]. For the same molecule, the inhibition in assay [19] is -0.76%; in assay [20] it was -1.34%.

With `O=C1Nc2ccccc2/C1=C/Nc1ccc(-n2cncn2)cc1`, the inhibition in assay [1] came to 2.25%; in [2], 1.36%; in assay [3], 4.7%; in [4], 1.63%; in assay [5] it was 4.02%; in [6], 5.8%. For the same molecule, the inhibition in [7] is 9.8%; in assay [8] it was 3.09%; in [9], 11.6%; in assay [10] it was 6.41%; in assay [11] it was 17.3%; in [12], 4.37%. In addition, the inhibition was 7.35% in assay [13]; 3.01% in assay [14]; 5.54% in assay [15]; 3.79% in [16]; 10.3% in assay [17]; 4.33% in assay [18]. Further, the inhibition in [19] is 7.11%; in [20], 3.66%.
